Test results reported in the supplement of paper PMC6555819.

The sequences below were run on VDR:RXRa (NR concentration 270 nM, RXRa partner concentration 90 nM) (assay: PBM binding z-score (relative to random genomic background probes); higher = stronger binding; sequences stand for … in GC…GCGATTGACAGCGTAGAATGAAGG).
Method: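 Protein-binding microarray (Agilent 4x180K custom design, double-stranded 60-nt probes: 5' GC cap, 34-nt variable region, 24-nt constant primer region; full probe sequence given). Purified or IVT nuclear receptor:RXRα heterodimers (3:1 NR:RXRα, mostly 270:90 nM) or homodimers were incubated for 1 h in PBS with 2% milk and no ligand, then detected with Alexa488 antibodies. Fluorescence from o1-orientation probes (~5 replicates averaged) was converted to z-scores against 500 random hg19 background probes. Variable regions are seed direct-repeat (DR0–DR5) sites, all their single-nucleotide variants and half-site ablations.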

Sequence	PBM binding z-score
CCTTACGGGTCACGAAGTTATAGCACGACGAGCG	3.91
CTCGAAAGGTCGGCTGAGGTGAGTATACGGATAA	2.95
CCTCGGAGGACAACAGGAGCTCAGAGCTGCCAGA	-0.533
CAAACTAGGTCACCGGAAGGTCTAAGTCCGCATG	3.1
AGAACGAGGGCAATGTGTTGATAGCACGGGTGGC	0.824
ATCGAAAGGTCGTGAGGTGAGTATACAGAAAGGC	3.69
TGAATGAGGTTAAAGATCAGCGAACGTGGCGTCG	1.75
AGAATGAGGTTACCAAAGATCATGGAAACGCTTG	1.79
GCTAGCAGGCCATTTGGGTCACACAATGACGGGC	1.24
ATACCAAGGTGATAGTGAGGTCGTTGATACTAAC	3.69
AGACAAAGTTCATCTAGGTAACGTAAGATATGCT	5.16
TCTCGCAGGACACGAAAGGTCAGAGCTCGACATC	2.89
TCGAGTAGGTTACCAATGGGGCATTCAGCTTTCT	0.0745
CCGCGGAGGACAACAGGAGGTCAGAGCTGCCAGA	1.8
TTGCCTAGGTCATTCAGGGGCCAGTATAGAAAGC	3.15
CCTACTGGGCCAATCAGAGGTCATTGATCATATG	4.12
CCGACTGGGGCACGGTTACCATAACGCACAGCCA	-0.636
TCAGACAGGTGAACGTAACTCAGGTACGCAGTCG	0.682
TCCAGTAGGTTACCAATGGGGCATTCAGCTTTCT	0.0983
TCCCGGAGGACACGAAGGTCAGAGCTTTCCAGAG	2.15

Sequence	PBM binding z-score
CATACAGGGTCAGCTGGGCCAGAGTAGGGACGGC	3.63
TCTAGCAGGCAAGAGGGTCACTCAAGAGGTACGG	2.01
TCACATAGGTAAACAGGTGAAAGTCCGTAAGTTA	0.849
TCGAGAAGGTTAGTCGGGGCATTCAGCCAACATA	3.71
ATATGTAGGCTAAGGGTCATTCAGGTTGGTTCGC	5.13
TCATGTAGATCAAGCAGGTTAAGAAAGCCTGAGT	0.938
TCTGCTAGGCCAACGATGGTCAGCTAATCTGCTA	-0.596
GCTCGAAGGACAAGGTCAGAGCTTTGTCCGTAGA	1.31
TGAATGAGGTAATAAGATCAGGGAACGTTGCAAA	-0.334
CCTAGCAGGCCAATCTGGGTCACTCCAGGCTTGA	0.284
TCTCGGGGGACACGAAGGTCAGAGCTTTCCAGAG	3.72
TTACCAAGATGAAAGGTCGTTGATGCACGCCTTG	1.69
AGAATGAGGTTACCAAAGATCCGGGAAACGCTTG	1.16
TAGCCTAGGTCTGATCGGGCCAGTATACGCTATA	-0.771
TCATATAGGTAAATGCTAGGTGCAAGTCCGATCT	0.809
GCTCGGAGGACAAGGTCAGACCTTTGTCCGTAGA	1.97
GCGACTGGGGCAAAGCAGGTTACAATAAGGTTGG	0.294
GCAGACAGGTCAAACGCAGGTAACTCAGGGTGGC	3
TCTTGTAGATCAATAGAGGTTAAGACAGTGCGCT	1.7
CCTTACGGGTCACTGACAGGTTAAAGCATTTGGA	3.75
